Here are results for 38 compounds from PubChem BioAssay (Tox21).

Records with an inconclusive call do not appear. Where a call stands in place of a potency, no number is given. Activity calls are given as the source filed them. Calls follow the shape of the dose curve; as a rule, active = well fitted curve in the direction sought with a large enough effect in the repeat runs; inconclusive = weak or mixed curves; inactive = no such curve, though single readings can be large; an effect the other way counts as inactive or inconclusive.

The first assay is described as follows: qHTS RealTime-Glo MT Cell Viability Assay in HEK293 cells - 8 hour (AID 1224887). Also: top concentration of the series differs between compounds; nearly all actives have a fitted effect of over 50% in size. The following applies: RealTime-Glo luminescence; series mostly up to 76.8 µM; activity change, negative = cytotoxicity: at the top concentration. The procedure, abridged: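 Viable HEK293 cells reduce a cell-permeant prosubstrate; the product diffuses out and is consumed by NanoLuc in the medium to give light. Compounds went in after a 5 h incubation and plates were read over the treatment course.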
On to `CCCCN(CCCC)CCCC`, for which the Potency result was “inactive”.
Still for that read-out and setting: the value for `CCOC(=O)NNc1nncc2ccccc12` was “inactive”; that for `C[Si](O[Si](C)(C)C)O[Si](C)(C)C` was “inactive”.
In the case of `N[C@@H](Cc1cc(I)c(Oc2cc(I)c(O)c(I)c2)c(I)c1)C(=O)O`, the Potency result was “inactive”.
The same measure, in the same setting: the value for `O=C(O)c1ccccc1C(c1ccc(O)cc1)c1ccc(O)cc1` was “inactive”; that for `CCCCCCCCC/C=C/CC1CC(=O)OC1=O` (stereo not drawn) was “inactive”.
Regarding `C#C[C@]1(O)CC[C@H]2[C@@H]3CCC4=CC(=O)CC[C@@H]4[C@H]3CC[C@@]21C`, the “activity change, negative = cytotoxicity” value is -2.2% [at 35.3 µM] (inactive).
For `CCCCCC(N)=O`, the Potency result was “inactive”.
On the same count and under the same terms, under `O=C(O)c1ccc(C(=O)O)cc1` stands “inactive”.
Still for that read-out and setting: the value for `CC1CCC(C(C)C)C(O)C1` (stereo not drawn) was “inactive”; that for `CC1CCC2CC1C2(C)C` (stereo not drawn) was “inactive”; that for `CSCCC=O` was “inactive”.
Still for that read-out and setting: under `OCCOCCOCCO` stands “inactive”; under `O=c1[nH]nnc2ccccc12`, “inactive”.
For `CC(=O)CC(=O)Nc1ccccc1C`, the Potency entry was “inactive”.
Still for that read-out and setting: under `CN(C)CCC(c1ccccc1)c1ccccn1` (stereo not drawn) stands “inactive”; under `CCCCCC/C(C=O)=C\c1ccccc1`, “inactive”; under `Nc1ccccc1[N+](=O)[O-]`, “inactive”.
Consider `C=C(C)C(=O)O[C@H]1C[C@@H]2CC[C@@]1(C)C2(C)C`, for which the “activity change, negative = cytotoxicity” value was 14.5% (inactive).
For the compound `OCC(CO)(CBr)CBr`, the Potency result is “inactive”.
On the same count and under the same terms, under `CC(=O)Nc1ccccc1` stands “inactive”.
Still for that read-out and setting: under `CCCCOC(=O)COc1ccc(Cl)cc1Cl` stands “inactive”; under `CCCCC(CC)COC(=O)CCCCC(=O)OCC(CC)CCCC` (stereo not drawn), “inactive”.
Still for that read-out and setting: under `C[C@H]1C[C@H]2[C@@H]3CCC4=CC(=O)C=C[C@]4(C)[C@@]3(F)[C@@H](O)C[C@]2(C)[C@@]1(O)C(=O)CO` stands “inactive”.
Consider `Cc1ccc(N(C)C)cc1`, for which the Potency result was “inactive”.
The same measure, in the same setting: under `COc1ccc(NC(C)=O)cc1N` stands “inactive”; under `C/C=C1/CC2C=CC1C2` (stereo not drawn), “inactive”; under `C#CCN(C)Cc1ccccc1`, “inactive”.
With `C=C(C)C(=O)OCCOCCOCCOC(=O)C(=C)C`, the Potency entry is “inactive”.
On the same count and under the same terms, the value for `CC(C)CC(=O)CC(C)C` was “inactive”; that for `CCC(O)OCCCOC` (stereo not drawn) was “inactive”; that for `OCc1cccnc1` was “inactive”.
For the compound `CC1=CCC2CC1C2(C)C` (stereo not drawn), the Potency result is “inactive”.
Same read-out and setting: under `O=C(O)c1ccc2c(c1)C(=O)OC2=O` stands “inactive”; under `CCCCCOC(C)=O`, “inactive”; under `O=C=NCCCCCCN=C=O`, “inactive”.
Regarding `CCc1ccc(CCOc2ccc(CC3SC(=O)NC3=O)cc2)nc1` (stereo not drawn), the Potency entry was “inactive”.

The next assay can be described thus: A CellTox Green Cytotoxicity Assay to monitor cytotoxicity in HEK293 cells - 16 hour (AID 1224888). Also: nearly all actives have a fitted effect of over 35% in size. The settings on record: CellTox Green fluorescence, hits give high values; series mostly up to 76.8 µM; activity change: at the top concentration. A digest of the protocol: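 Fluorescence intensity, read at 0, 8, 16, 24, 32 and 40 h of compound treatment, reflected dye binding to DNA of dead HEK293 cells; compounds (23 nL, DMSO) were added 5 h after plating cells with reagent.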
Take `CCCCN(CCCC)CCCC`: the result was inactive.
As for `CCOC(=O)NNc1nncc2ccccc12`, the compound was called inactive.
Still for that read-out and setting: the value for `C[Si](O[Si](C)(C)C)O[Si](C)(C)C` was “inactive”.
Still for that read-out and setting: under `N[C@@H](Cc1cc(I)c(Oc2cc(I)c(O)c(I)c2)c(I)c1)C(=O)O` stands “inactive”; under `O=C(O)c1ccccc1C(c1ccc(O)cc1)c1ccc(O)cc1`, “inactive”.
Still for that read-out and setting: the value for `CCCCCCCCC/C=C/CC1CC(=O)OC1=O` (stereo not drawn) was “inactive”; that for `C#C[C@]1(O)CC[C@H]2[C@@H]3CCC4=CC(=O)CC[C@@H]4[C@H]3CC[C@@]21C` was “inactive”.
On to `CCCCCC(N)=O`, for which the outcome was inactive.
On the same count and under the same terms, under `O=C(O)c1ccc(C(=O)O)cc1` stands “inactive”; under `CC1CCC(C(C)C)C(O)C1` (stereo not drawn), “inactive”.
The same measure, in the same setting: the value for `CC1CCC2CC1C2(C)C` (stereo not drawn) was “inactive”.
The same measure, in the same setting: under `CSCCC=O` stands “inactive”; under `OCCOCCOCCO`, “inactive”; under `O=c1[nH]nnc2ccccc12`, “inactive”.
As for `CC(=O)CC(=O)Nc1ccccc1C`, the result was inactive.
The same measure, in the same setting: the value for `CN(C)CCC(c1ccccc1)c1ccccn1` (stereo not drawn) was “inactive”; that for `CCCCCC/C(C=O)=C\c1ccccc1` was “inactive”; that for `Nc1ccccc1[N+](=O)[O-]` was “inactive”.
The same measure, in the same setting: under `C=C(C)C(=O)O[C@H]1C[C@@H]2CC[C@@]1(C)C2(C)C` stands “inactive”.
With `OCC(CO)(CBr)CBr`, the “activity change” value is -9% (inactive).
Consider `CC(=O)Nc1ccccc1`, for which the result was inactive.
Same read-out and setting: the value for `CCCCOC(=O)COc1ccc(Cl)cc1Cl` was “inactive”.
Still for that read-out and setting: the value for `CCCCC(CC)COC(=O)CCCCC(=O)OCC(CC)CCCC` (stereo not drawn) was “inactive”; that for `C[C@H]1C[C@H]2[C@@H]3CCC4=CC(=O)C=C[C@]4(C)[C@@]3(F)[C@@H](O)C[C@]2(C)[C@@]1(O)C(=O)CO` was “inactive”; that for `O=P(OC(CCl)CCl)(OC(CCl)CCl)OC(CCl)CCl` was “inactive”.
The same measure, in the same setting: under `Cc1ccc(N(C)C)cc1` stands “inactive”.
Turning to `COc1ccc(NC(C)=O)cc1N`, the result was inactive.
`C/C=C1/CC2C=CC1C2` (stereo not drawn): the compound was called inactive.
Still for that read-out and setting: under `C#CCN(C)Cc1ccccc1` stands “inactive”; under `C=C(C)C(=O)OCCOCCOCCOC(=O)C(=C)C`, “inactive”.
For the compound `CC(C)CC(=O)CC(C)C`, the outcome was inactive.
Still for that read-out and setting: under `CCC(O)OCCCOC` (stereo not drawn) stands “inactive”; under `OCc1cccnc1`, “inactive”.
For `CC1=CCC2CC1C2(C)C` (stereo not drawn), the “activity change” value is 1.41% (inactive).
The same measure, in the same setting: the value for `O=C(O)c1ccc2c(c1)C(=O)OC2=O` was -5.64% (inactive).
Turning to `CCCCCOC(C)=O`, the compound was classed as inactive.
Turning to `O=C=NCCCCCCN=C=O`, the compound was classed as inactive.
Same read-out and setting: the value for `CCc1ccc(CCOc2ccc(CC3SC(=O)NC3=O)cc2)nc1` (stereo not drawn) was “inactive”.

The nature of a further assay: qHTS RealTime-Glo MT Cell Viability Assay in HepG2 cells - 0 hour (AID 1224889). Also: nearly all actives have a fitted effect of over 50% in size. Also: potency is read from the fitted curve at half-maximal effect. The following applies: RealTime-Glo luminescence; series mostly up to 76.8 µM; activity change, negative = cytotoxicity: at the top concentration. The procedure, abridged: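 Cells + NanoLuc/prosubstrate dispensed (600 cells/well) → 5 h at 37 C/5% CO2 → compounds in DMSO transferred → 40 h incubation at 37 C, luminescence read at 0, 8, 16, 24, 32, 40 h.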
(In general: In qHTS, concentration-response curves come from the screen itself.)
For the compound `CCCCN(CCCC)CCCC`, the Potency entry was “inactive”.
On the same count and under the same terms, the value for `CCOC(=O)NNc1nncc2ccccc12` was “inactive”; that for `C[Si](O[Si](C)(C)C)O[Si](C)(C)C` was “inactive”.
On the same count and under the same terms, under `N[C@@H](Cc1cc(I)c(Oc2cc(I)c(O)c(I)c2)c(I)c1)C(=O)O` stands “inactive”; under `O=C(O)c1ccccc1C(c1ccc(O)cc1)c1ccc(O)cc1`, “inactive”; under `CCCCCCCCC/C=C/CC1CC(=O)OC1=O` (stereo not drawn), “inactive”.
On to `C#C[C@]1(O)CC[C@H]2[C@@H]3CCC4=CC(=O)CC[C@@H]4[C@H]3CC[C@@]21C`, for which the “activity change, negative = cytotoxicity” value is -18.6% [at 35.3 µM] (inactive).
On to `CCCCCC(N)=O`, for which the Potency entry was “inactive”.
As for `O=C(O)c1ccc(C(=O)O)cc1`, the Potency entry was “inactive”.
As for `CC1CCC(C(C)C)C(O)C1` (stereo not drawn), the Potency entry is “inactive”.
As to `CC1CCC2CC1C2(C)C` (stereo not drawn), the Potency result is “inactive”.
On the same count and under the same terms, under `CSCCC=O` stands “inactive”; under `OCCOCCOCCO`, “inactive”.
Same read-out and setting: under `O=c1[nH]nnc2ccccc12` stands “inactive”; under `CC(=O)CC(=O)Nc1ccccc1C`, “inactive”.
Still for that read-out and setting: the value for `CN(C)CCC(c1ccccc1)c1ccccn1` (stereo not drawn) was “inactive”; that for `CCCCCC/C(C=O)=C\c1ccccc1` was “inactive”; that for `Nc1ccccc1[N+](=O)[O-]` was “inactive”.
On to `C=C(C)C(=O)O[C@H]1C[C@@H]2CC[C@@]1(C)C2(C)C`, for which the Potency entry was “inactive”.
The same measure, in the same setting: under `OCC(CO)(CBr)CBr` stands “inactive”; under `CC(=O)Nc1ccccc1`, “inactive”.
For `CCCCOC(=O)COc1ccc(Cl)cc1Cl`, the Potency entry is “inactive”.
With `CCCCC(CC)COC(=O)CCCCC(=O)OCC(CC)CCCC` (stereo not drawn), the Potency result is “inactive”.
The same measure, in the same setting: under `C[C@H]1C[C@H]2[C@@H]3CCC4=CC(=O)C=C[C@]4(C)[C@@]3(F)[C@@H](O)C[C@]2(C)[C@@]1(O)C(=O)CO` stands 7.76 µM (active).
Consider `O=P(OC(CCl)CCl)(OC(CCl)CCl)OC(CCl)CCl`, for which the Potency entry was “inactive”.
For the compound `Cc1ccc(N(C)C)cc1`, the Potency entry is “inactive”.
Still for that read-out and setting: under `COc1ccc(NC(C)=O)cc1N` stands “inactive”.
Same read-out and setting: the value for `C/C=C1/CC2C=CC1C2` (stereo not drawn) was “inactive”.
The same measure, in the same setting: the value for `C#CCN(C)Cc1ccccc1` was “inactive”; that for `C=C(C)C(=O)OCCOCCOCCOC(=O)C(=C)C` was “inactive”; that for `CC(C)CC(=O)CC(C)C` was “inactive”.
For `CCC(O)OCCCOC` (stereo not drawn), the Potency entry is “inactive”.
Take `OCc1cccnc1`: the Potency entry is “inactive”.
Same read-out and setting: under `CC1=CCC2CC1C2(C)C` (stereo not drawn) stands “inactive”; under `O=C(O)c1ccc2c(c1)C(=O)OC2=O`, “inactive”.
On to `CCCCCOC(C)=O`, for which the Potency entry is “inactive”.
Same read-out and setting: under `O=C=NCCCCCCN=C=O` stands “inactive”.
Turning to `CCc1ccc(CCOc2ccc(CC3SC(=O)NC3=O)cc2)nc1` (stereo not drawn), the Potency entry was “inactive”.
